{
  "source": "PubChem BioAssay (NCATS)",
  "note": "Results filed as inconclusive are left out. Calls of active or inactive are those of the source. Calls come from the whole dose curve; tested in HEK293 reporter line. Peptide text beside a SMILES is read from it. % is set by controls: 0 for no effect and ±100 for the full control effect. Note: nearly all actives have a fitted effect of over 80% in size.",
  "data": [
    {"test": "qHTS for Inhibitors of the Functional Ribonucleoprotein Complex (vRNP) of Lassa (LASV) Arenavirus: Viability assay - alamar blue signal for LASV Primary Screen (AID 1347083)", "conditions": "cell viability, alamar blue fluorescence (LASV minigenome counter-screen); series mostly up to 57.5 µM; activity change, negative = reduced viability: at the top concentration", "values": [
      {"molecule": "Nc1ccc(S(N)(=O)=O)cc1", "Potency": "inactive"},
      {"molecule": "CCC(=O)c1c(O)cc(O)cc1O", "activity change, negative = reduced viability": "32.9% (inactive)"},
      {"molecule": "CC(C)CCCC(C)NCCC(C)C", "note": "(configuration not stated)", "activity change, negative = reduced viability": "6.96% (inactive)"},
      {"molecule": "CC(C)C[C@H](NC(=O)CNC(=O)[C@H](Cc1ccc(O)cc1)NC(=O)[C@H](CO)NC(=O)[C@H](Cc1c[nH]c2ccccc12)NC(=O)[C@H](Cc1cnc[nH]1)NC(=O)[C@@H]1CCC(=O)N1)C(=O)N[C@@H](CCCN=C(N)N)C(=O)N1CCC[C@H]1C(=O)NCC(N)=O", "note": "(stereo in doubt)", "activity change, negative = reduced viability": "5.33% (inactive)"},
      {"molecule": "CC(CCc1ccc2c(c1)OCO2)NN", "note": "(configuration not stated)", "activity change, negative = reduced viability": "-2.4% (inactive)"},
      {"molecule": "O=C(O)CCCC[P+](c1ccccc1)(c1ccccc1)c1ccccc1", "activity change, negative = reduced viability": "16.3% (inactive)"},
      {"molecule": "Cc1cc(O)cc2c1O[C@](C)(CCC[C@H](C)CCC[C@H](C)CCCC(C)C)CC2", "activity change, negative = reduced viability": "1.41% (inactive)"},
      {"molecule": "NNC(=O)c1ccncc1", "Potency": "inactive"},
      {"molecule": "Cc1cc(O)cc(C)c1Cl", "activity change, negative = reduced viability": "-0.399% (inactive)"},
      {"molecule": "CN1C(C(=O)Nc2ccccn2)=C(O)c2ccccc2S1(=O)=O", "Potency": "inactive"},
      {"molecule": "Cn1c(=O)c2[nH]c(Br)nc2n(C)c1=O", "activity change, negative = reduced viability": "4.02% (inactive)"},
      {"molecule": "NS(=O)(=O)c1cc2c(cc1Cl)NC(C(Cl)Cl)NS2(=O)=O", "note": "(configuration not stated)", "Potency": "inactive"},
      {"molecule": "CC(=O)N/N=C/c1ccc([N+](=O)[O-])o1", "activity change, negative = reduced viability": "-11.2% (inactive)"},
      {"molecule": "Nc1ccc(/C=C/c2ccc(N)cc2S(=O)(=O)O)c(S(=O)(=O)O)c1", "activity change, negative = reduced viability": "3.69% [at 0.757 µM] (inactive)"},
      {"molecule": "CC(=O)Oc1ccc(C)cc1", "Potency": "inactive"},
      {"molecule": "Cc1cc(C)c(NC(=O)CN(CC(=O)O)CC(=O)O)c(C)c1Br", "activity change, negative = reduced viability": "11.9% (inactive)"},
      {"molecule": "CC(O)CCCCn1c(=O)c2c(ncn2C)n(C)c1=O", "note": "(configuration not stated)", "activity change, negative = reduced viability": "-3.79% (inactive)"},
      {"molecule": "CC(C)(Oc1ccc(C2CC2(Cl)Cl)cc1)C(=O)O", "note": "(configuration not stated)", "Potency": "inactive"},
      {"molecule": "O=C(O)c1cc(O)c(O)c(O)c1", "activity change, negative = reduced viability": "-26.7% (inactive)"},
      {"molecule": "CCN(CC)CC(=O)Oc1ccc(NC(C)=O)cc1", "activity change, negative = reduced viability": "0.701% (inactive)"},
      {"molecule": "NCCc1ccn[nH]1", "activity change, negative = reduced viability": "2.62% (inactive)"},
      {"molecule": "O=C(O)[C@@H](O)[C@H](O)[C@H](O)[C@@H](O)C(=O)O", "activity change, negative = reduced viability": "5.92% (inactive)"},
      {"molecule": "CCCCNC(=O)NS(=O)(=O)c1ccc(N)cc1", "activity change, negative = reduced viability": "-7.9% (inactive)"}
    ]},
    {"test": "qHTS for Inhibitors of the Functional Ribonucleoprotein Complex (vRNP) of Lymphocytic Choriomeningitis Arenaviruses (LCMV): Viability assay - alamar blue signal for LCMV Primary Screen (AID 1347085)", "conditions": "alamar blue viability counter-screen, LCMV vRNP screen cells; series mostly up to 57.5 µM; activity change, negative = lower viability: at the top concentration", "values": [
      {"molecule": "O=C(O)Cc1ccc(OCCNC[C@H](O)c2ccccc2)cc1", "activity change, negative = lower viability": "-121% (inactive)"},
      {"molecule": "CCN(CC)CCOC(=O)c1ccc(N)cc1", "Potency": "inactive"},
      {"molecule": "CC(=O)NC[C@H]1CN(c2ccc(N3CCOCC3)c(F)c2)C(=O)O1", "activity change, negative = lower viability": "43.5% (inactive)"},
      {"molecule": "CCNC(=O)[C@@H]1CCCN1C(=O)[C@H](CCCN=C(N)N)NC(=O)[C@H](CC(C)C)NC(=O)CNC(=O)[C@H](Cc1ccc(O)cc1)NC(=O)[C@H](CO)NC(=O)[C@H](Cc1c[nH]c2ccccc12)NC(=O)[C@H](Cc1cnc[nH]1)NC(=O)[C@@H]1CCC(=O)N1", "note": "(HELM PEPTIDE1{[Glp].H.W.S.Y.G.L.R.P.[CCN[*:1]]}$$$$V2.0)", "activity change, negative = lower viability": "8.78% (inactive)"},
      {"molecule": "Oc1ccc(Cl)c2cccnc12", "activity change, negative = lower viability": "-25.7% (inactive)"},
      {"molecule": "O=C(O)c1cc(-c2ccccc2)nc2ccccc12", "Potency": "inactive"},
      {"molecule": "CN1C(CSCC(F)(F)F)Nc2cc(Cl)c(S(N)(=O)=O)cc2S1(=O)=O", "note": "(configuration not stated)", "activity change, negative = lower viability": "13% (inactive)"},
      {"molecule": "CCCN1CCCC[C@H]1C(=O)Nc1c(C)cccc1C", "activity change, negative = lower viability": "18.5% (inactive)"},
      {"molecule": "CC(=O)[C@@]1(O)CC[C@H]2[C@@H]3C[C@H](C)C4=CC(=O)C=C[C@]4(C)[C@@]3(F)[C@@H](O)C[C@@]21C", "activity change, negative = lower viability": "2.6% (inactive)"},
      {"molecule": "CC(O)(P(=O)(O)O)P(=O)(O)O", "activity change, negative = lower viability": "2.72% (inactive)"},
      {"molecule": "CN=C(NC#N)Nc1ccc(C2=NNC(=O)CC2C)cc1", "note": "(configuration not stated)", "activity change, negative = lower viability": "6.48% (inactive)"},
      {"molecule": "COC(=O)/C=C(/C)N", "activity change, negative = lower viability": "9.59% (inactive)"},
      {"molecule": "COc1ccccc1N1CCN(CCCCNC(=O)c2ccc(-c3ccc(C(C)=O)cc3)cc2)CC1", "activity change, negative = lower viability": "6.59% (inactive)"},
      {"molecule": "O=C(OOC(=O)c1ccccc1)c1ccccc1", "activity change, negative = lower viability": "1.92% (inactive)"},
      {"molecule": "CC(=O)Nc1c(I)c(NC(C)=O)c(I)c(C(=O)O)c1I", "activity change, negative = lower viability": "7.1% (inactive)"},
      {"molecule": "O=C(C1CCCCC1)N1CC(=O)N2CCCc3ccccc3C2C1", "note": "(configuration not stated)", "activity change, negative = lower viability": "0.601% (inactive)"},
      {"molecule": "Nc1ccc(S(N)(=O)=O)cc1", "activity change, negative = lower viability": "-2.77% (inactive)"},
      {"molecule": "CCC(=O)c1c(O)cc(O)cc1O", "activity change, negative = lower viability": "18.4% (inactive)"},
      {"molecule": "CC(C)CCCC(C)NCCC(C)C", "note": "(configuration not stated)", "activity change, negative = lower viability": "12.1% (inactive)"},
      {"molecule": "CC(C)C[C@H](NC(=O)CNC(=O)[C@H](Cc1ccc(O)cc1)NC(=O)[C@H](CO)NC(=O)[C@H](Cc1c[nH]c2ccccc12)NC(=O)[C@H](Cc1cnc[nH]1)NC(=O)[C@@H]1CCC(=O)N1)C(=O)N[C@@H](CCCN=C(N)N)C(=O)N1CCC[C@H]1C(=O)NCC(N)=O", "note": "(stereo in doubt)", "activity change, negative = lower viability": "6.23% (inactive)"},
      {"molecule": "CC(CCc1ccc2c(c1)OCO2)NN", "note": "(configuration not stated)", "activity change, negative = lower viability": "-3.27% (inactive)"},
      {"molecule": "O=C(O)CCCC[P+](c1ccccc1)(c1ccccc1)c1ccccc1", "activity change, negative = lower viability": "15.5% (inactive)"},
      {"molecule": "Cc1cc(O)cc2c1O[C@](C)(CCC[C@H](C)CCC[C@H](C)CCCC(C)C)CC2", "activity change, negative = lower viability": "11.7% (inactive)"},
      {"molecule": "NNC(=O)c1ccncc1", "Potency": "inactive"},
      {"molecule": "Cc1cc(O)cc(C)c1Cl", "activity change, negative = lower viability": "-0.2% (inactive)"},
      {"molecule": "CN1C(C(=O)Nc2ccccn2)=C(O)c2ccccc2S1(=O)=O", "Potency": "inactive"},
      {"molecule": "Cn1c(=O)c2[nH]c(Br)nc2n(C)c1=O", "activity change, negative = lower viability": "-12.1% (inactive)"},
      {"molecule": "NS(=O)(=O)c1cc2c(cc1Cl)NC(C(Cl)Cl)NS2(=O)=O", "note": "(configuration not stated)", "Potency": "inactive"},
      {"molecule": "CC(=O)N/N=C/c1ccc([N+](=O)[O-])o1", "activity change, negative = lower viability": "-14.4% (inactive)"},
      {"molecule": "Nc1ccc(/C=C/c2ccc(N)cc2S(=O)(=O)O)c(S(=O)(=O)O)c1", "activity change, negative = lower viability": "0.0811% [at 0.757 µM] (inactive)"},
      {"molecule": "CC(=O)Oc1ccc(C)cc1", "Potency": "inactive"},
      {"molecule": "Cc1cc(C)c(NC(=O)CN(CC(=O)O)CC(=O)O)c(C)c1Br", "activity change, negative = lower viability": "7.76% (inactive)"},
      {"molecule": "CC(O)CCCCn1c(=O)c2c(ncn2C)n(C)c1=O", "note": "(configuration not stated)", "activity change, negative = lower viability": "-0.818% (inactive)"},
      {"molecule": "CC(C)(Oc1ccc(C2CC2(Cl)Cl)cc1)C(=O)O", "note": "(configuration not stated)", "Potency": "inactive"},
      {"molecule": "O=C(O)c1cc(O)c(O)c(O)c1", "activity change, negative = lower viability": "2.05% (inactive)"},
      {"molecule": "CCN(CC)CC(=O)Oc1ccc(NC(C)=O)cc1", "activity change, negative = lower viability": "-1.19% (inactive)"},
      {"molecule": "NCCc1ccn[nH]1", "activity change, negative = lower viability": "-1.11% (inactive)"},
      {"molecule": "O=C(O)[C@@H](O)[C@H](O)[C@H](O)[C@@H](O)C(=O)O", "activity change, negative = lower viability": "15.3% (inactive)"},
      {"molecule": "CCCCNC(=O)NS(=O)(=O)c1ccc(N)cc1", "activity change, negative = lower viability": "0.203% (inactive)"}
    ]}
  ]
}
